# Results filed as inconclusive are left out. Values without a mark were called inactive. Activity calls are given as the source filed them. Calls follow the shape of the dose curve; as a rule, active = well fitted curve in the direction sought with a large enough effect; inconclusive = small, poorly fitted or top-dose-only effect, or another doubt; inactive = no such curve, though single readings can be large; an effect the other way counts as inactive or inconclusive.
# What was measured:
# HEK293 = assay: Cytotoxic Profiling of Annotated Libraries Using Quantitative High-Throughput Screening (AID 1296008); details: Five cell lines viability, CellTiter-Glo ATP luminescence, 48-72 h; max response: hits give low values; also: nearly all actives have a fitted effect of over 60% in size
# Procedure, shortened: (§1)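 Compounds were pin-transferred onto cells and incubated 48 or 72 hr at 37 degree Celsius, 95% humidity. CellTiter-Glo was added, plates sat 10 min at room temperature, then ATP-coupled luminescence was imaged as the viability read-out.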
# NIH3T3 = assay: as above; details: Five cell lines viability, CellTiter-Glo ATP luminescence, 48-72 h; max response: hits give low values
# Procedure, shortened: as §1
# CASKI = assay: Primary qHTS to identify gynecologic anti-cancer compounds using libraries of approved drugs and bioactive compounds (AID 1345084); details: Gynecologic cancer cell panel viability, ATPlite luminescence, 48 h; series mostly up to 57.5 µM; also: nearly all actives have a fitted effect of over 55% in size
# Procedure, shortened: (§2)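 Cell viability after 48 h drug treatment, ATPlite luminescence readout; five doses.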
# JEG-3 = assay: as above; details: Gynecologic cancer cell panel viability, ATPlite luminescence, 48 h; series mostly up to 57.5 µM
# Procedure, shortened: as §2
# C33A = assay: as above; details: Gynecologic cancer cell panel viability, ATPlite luminescence, 48 h; series mostly up to 57.5 µM
# Procedure, shortened: as §2
# CAOV3 = assay: as above; details: Gynecologic cancer cell panel viability, ATPlite luminescence, 48 h; series mostly up to 57.5 µM
# Procedure, shortened: as §2
# Es-2 = assay: as above; details: Gynecologic cancer cell panel viability, ATPlite luminescence, 48 h; series mostly up to 57.5 µM
# Procedure, shortened: as §2
# HeLa = assay: as above; details: Gynecologic cancer cell panel viability, ATPlite luminescence, 48 h; series mostly up to 57.5 µM
# Procedure, shortened: as §2
# Hek293T = assay: as above; details: Gynecologic cancer cell panel viability, ATPlite luminescence, 48 h, control line for the selectivity index; series mostly up to 57.5 µM
# Procedure, shortened: as §2
# OV90 = assay: as above; details: Gynecologic cancer cell panel viability, ATPlite luminescence, 48 h; series mostly up to 57.5 µM
# Procedure, shortened: as §2
# HaCat = assay: Cytotoxic Profiling of Annotated Libraries Using Quantitative High-Throughput Screening (AID 1296008); details: Five cell lines viability, CellTiter-Glo ATP luminescence, 48-72 h; max response: hits give low values; also: nearly all actives have a fitted effect of over 60% in size
# Procedure, shortened: as §1
# % is scaled to controls: 0 for no effect and ±100 for the full control effect; potency is read from the fitted curve at half-maximal effect.
smiles,measurement,setting,value
Clc1ccc(Nc2nc3ccccc3c3nc(C4CCCCC4)[nH]c23)cc1Cl,Potency,HEK293,11.6 µM (active)
same,Potency,NIH3T3,20.6 µM (active)
same,Potency,CASKI,inactive
same,Potency,JEG-3,inactive
C=C1C(=O)OC2/C=C(\C)CC3C=C(CC/C=C(\C)CCC12)C(=O)O3 (configuration not stated),Potency,HEK293,11.4 µM (active)
same,Potency,C33A,inactive
same,Potency,CAOV3,inactive
same,Potency,CASKI,inactive
same,Potency,Es-2,inactive
same,Potency,HeLa,inactive
same,Potency,Hek293T,inactive
same,Potency,JEG-3,inactive
CCCC(CCC)C(=O)Nc1ccn([C@@H]2O[C@H](CO)[C@@H](O)C2(F)F)c(=O)n1,Potency,HEK293,6.51 µM (active)
same,Potency,NIH3T3,4.11 µM (active)
same,Potency,C33A,inactive
same,Potency,HeLa,inactive
same,Potency,Hek293T,inactive
same,Potency,JEG-3,inactive
O=c1ccc2ccc(OCCCCN3CCN(c4cccc5sccc45)CC3)cc2[nH]1,Potency,HEK293,11.6 µM (active)
same,max response,NIH3T3,-13.6%
same,Potency,HeLa,inactive
same,Potency,JEG-3,inactive
CCN1CCN(Cc2ccc(C(=O)Nc3ccc(C)c(Oc4ccc5c(c4)CC(=O)N5)c3)cc2C(F)(F)F)CC1,Potency,HEK293,13 µM (active)
same,Potency,C33A,inactive
same,Potency,CAOV3,inactive
same,Potency,CASKI,inactive
same,Potency,Es-2,inactive
same,Potency,HeLa,inactive
same,Potency,Hek293T,inactive
same,Potency,JEG-3,inactive
same,Potency,OV90,inactive
N#Cc1cnc2c(Cl)cc(NCc3cn(CCN4CCCCCC4)nn3)cc2c1Nc1ccc(F)c(Cl)c1,Potency,HEK293,18.4 µM (active)
same,Potency,C33A,inactive
same,Potency,CAOV3,inactive
same,Potency,CASKI,inactive
same,Potency,Es-2,inactive
same,Potency,HeLa,inactive
same,Potency,Hek293T,inactive
same,Potency,JEG-3,inactive
C[C@H](CN(C)C)Oc1nc(Nc2cc3cccc(Cl)c3cn2)cnc1C#N,Potency,HEK293,1.3 µM (active)
same,Potency,NIH3T3,2.06 µM (active)
same,Potency,C33A,inactive
same,Potency,CAOV3,inactive
same,Potency,CASKI,inactive
same,Potency,HeLa,inactive
same,Potency,JEG-3,inactive
same,Potency,OV90,inactive
CN(C)CC1CCn2c(c(C3=C(c4cn(C)c5ccccc45)C(=O)NC3=O)c3ccccc32)C1 (configuration not stated),Potency,HEK293,8.2 µM (active)
same,Potency,HaCat,20.6 µM (active)
same,Potency,CAOV3,22.4 µM (active)
same,Potency,Hek293T,inactive
same,Potency,JEG-3,inactive
same,Potency,OV90,12.6 µM (active)
Cn1cc(-c2cnn3c(N)c(Br)c(C4CCCNC4)nc23)cn1 (configuration not stated),Potency,HEK293,1.03 µM (active)
same,Potency,NIH3T3,6.51 µM (active)
same,Potency,CAOV3,inactive
same,Potency,CASKI,inactive
same,Potency,JEG-3,inactive
same,Potency,OV90,inactive
COc1ccc(C#Cc2ccc(C(=O)N3CCC[C@@H](O)C3)c(F)c2)cc1,Potency,HEK293,13 µM (active)
same,max response,HaCat,-33.7%
same,Potency,Es-2,12.6 µM (active)
same,Potency,Hek293T,14.1 µM (active)
same,Potency,JEG-3,inactive
C=C(C)C(=O)O[C@H]1C[C@@](C)(O)C2(O)CCC(C)(/C=C3/OC(=O)C(COC)=C31)O2 (some centres not stated),Potency,HEK293,3.21 µM (active)
same,Potency,NIH3T3,10.1 µM (active)
same,Potency,Es-2,11.2 µM (active)
same,Potency,HeLa,inactive
CN(C)C(=O)NC1(c2ccccc2)CCN(CCC[C@]2(c3ccc(Cl)c(Cl)c3)CCCN(C(=O)c3ccccc3)C2)CC1,Potency,HEK293,16.4 µM (active)
same,Potency,NIH3T3,20.6 µM (active)
same,Potency,C33A,inactive
same,Potency,CAOV3,20 µM (active)
same,Potency,HeLa,inactive
same,Potency,JEG-3,inactive
Cc1cc2occ(CN(C)CCN(C)Cc3cn(-c4cccc(C(F)(F)F)c4)c4ccccc34)c(=O)c2cc1C,Potency,HEK293,8.2 µM (active)
same,Potency,C33A,31.6 µM (active)
CN(C)CCCn1cc(C2=C(c3c[nH]c4ccccc34)C(=O)NC2=O)c2ccccc21,Potency,HEK293,14.6 µM (active)
same,max response,HaCat,-0.893%
same,Potency,Es-2,28.2 µM (active)
same,Potency,Hek293T,22.4 µM (active)
same,Potency,JEG-3,inactive
N#CSc1cc(SC#N)c(N)nc1N,Potency,HEK293,3.1 µM (active)
same,max response,HaCat,-25%
same,"activity change, negative = cytotoxicity",CAOV3,-3.29% [at 11.6 µM]
same,"activity change, negative = cytotoxicity",CASKI,10.8% [at 11.6 µM]
same,"activity change, negative = cytotoxicity",HeLa,-2.58% [at 11.6 µM]
same,"activity change, negative = cytotoxicity",JEG-3,10.3% [at 11.6 µM]
same,"activity change, negative = cytotoxicity",OV90,2.64% [at 11.6 µM]
O=C(NC1CCN(CCCCC2(C(=O)NCC(F)(F)F)c3ccccc3-c3ccccc32)CC1)c1ccccc1-c1ccc(C(F)(F)F)cc1,Potency,HEK293,11.6 µM (active)
same,Potency,NIH3T3,7.31 µM (active)
Cn1cc(-c2cnn3c(N)c(Br)c([C@@H]4CCCNC4)nc23)cn1,Potency,HEK293,1.16 µM (active)
same,Potency,NIH3T3,2.06 µM (active)
same,Potency,C33A,inactive
same,Potency,CASKI,inactive
same,Potency,OV90,inactive
CC(C)NC(=O)COc1cccc(-c2nc(Nc3ccc4[nH]ncc4c3)c3ccccc3n2)c1,Potency,HEK293,5.8 µM (active)
same,max response,HaCat,-3.54%
same,Potency,CAOV3,25.1 µM (active)
same,Potency,HeLa,17.8 µM (active)
same,Potency,JEG-3,inactive
same,Potency,OV90,inactive
Cc1cc(-c2nc3cc(F)ccc3s2)ccc1NC(=O)[C@@H](N)CCCCN,Potency,HEK293,14.6 µM (active)
same,Potency,C33A,17.8 µM (active)
same,Potency,CAOV3,28.2 µM (active)
same,Potency,CASKI,14.1 µM (active)
same,Potency,Es-2,15.8 µM (active)
same,Potency,HeLa,14.1 µM (active)
same,Potency,Hek293T,12.6 µM (active)
same,Potency,JEG-3,14.1 µM (active)
same,Potency,OV90,8.91 µM (active)
COc1ccc(Oc2c(Cl)cnn(-c3cc(C)cc(C)c3)c2=O)cc1,Potency,HEK293,8.2 µM (active)
same,Potency,NIH3T3,25.9 µM (active)
same,Potency,CAOV3,28.2 µM (active)
same,Potency,Es-2,inactive
same,Potency,HeLa,inactive
same,Potency,Hek293T,inactive
COc1cccc(OCCCN)c1-c1cc(Nc2cnc(C#N)cn2)n[nH]1,Potency,HEK293,0.0103 µM (active)
same,Potency,NIH3T3,0.0411 µM (active)
same,Potency,CAOV3,14.1 µM (active)
same,Potency,CASKI,inactive
C/C=C(/C)C(=O)O[C@H]1C=C(CO)C(=O)[C@H](OC(=O)/C(C)=C/CO)[C@H]1C(C)C,Potency,HEK293,3.6 µM (active)
same,Potency,C33A,10 µM (active)
same,Potency,CAOV3,11.2 µM (active)
Cc1sc2c(c1C)C(c1ccc(Cl)cc1)=N[C@@H](CC(=O)Nc1ccc(OCCOCCOCCOCCNc3cccc4c3C(=O)N(C3CCC(=O)NC3=O)C4=O)cc1)c1nnc(C)n1-2 (some centres not stated),Potency,HEK293,0.0447 µM (active)
same,max response,NIH3T3,-54%
same,Potency,C33A,inactive
same,Potency,Hek293T,inactive
